This is a sample that favours compounds with a hit; in the whole collection about 9.2% have one here.
KDM4E inh – JMJD2E (human) inhibition; B2RXH2; JMJD2E catalytic domain, FDH-coupled NADH fluorescence (FDH is formaldehyde dehydrogenase); Potency, µM (series often up to 57.1 µM), without a hit: top-dose activity change, negative = inhibition, hits mostly inhibitors; 1.6% of 230,000 active;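 note: 0% = wells with enzyme and -100% = buffer wells without enzyme; nearly all actives have a fitted effect of over 50% in size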
Target sequence (B2RXH2 1-337 limits assumed): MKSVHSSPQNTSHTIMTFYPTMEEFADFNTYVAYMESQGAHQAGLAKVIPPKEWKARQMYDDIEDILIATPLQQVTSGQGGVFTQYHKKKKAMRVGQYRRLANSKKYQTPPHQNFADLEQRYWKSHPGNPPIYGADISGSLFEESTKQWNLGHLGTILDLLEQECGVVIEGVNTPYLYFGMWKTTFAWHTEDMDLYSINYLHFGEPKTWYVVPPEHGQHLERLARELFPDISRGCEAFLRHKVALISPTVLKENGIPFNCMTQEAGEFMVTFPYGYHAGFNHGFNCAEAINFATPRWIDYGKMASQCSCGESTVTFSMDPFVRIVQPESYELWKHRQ
HPGD inh – HPGD (human) dehydrogenase inhibition; P15428; purified HPGD, NADH fluorescence kinetic, PGE2 substrate; Potency, µM, for inactives: at the top dose activity change, negative = inhibition, actives largely listed as inhibitors; 4.3% of 150,000 active; AID 894; note: % is set by controls: 0 for no effect and ±100 for the full control effect
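20 nM HPGD preincubated 15 min at room temperature with compound in 50 mM Tris-HCl pH 8, 0.01% Tween 20. Started with 1 mM NAD+ and 30 uM prostaglandin E2; NADH fluorescence (360/450 nm) read 5 times over 30-s intervals, last minus first.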
HttQ103 aggreg – mutant huntingtin aggregation inhibition | PC12 HttQ103-GFP aggregates, Acumen cytometry, 40 h | Potency, µM (titrated, usually from 46.1 µM), inactives show at the top dose activity change, negative = inhibition, hits mostly inhibitors | 1.1% of 220,000 active; active = well fitted curve in the direction sought with a large enough effect; inconclusive = small, poorly fitted or top-dose-only effect, or another doubt; inactive = no such curve, though single readings can be large; an effect the other way counts as inactive or inconclusive; note: % is set by controls: 0 for no effect and ±100 for the full control effect; nearly all actives have a fitted effect of over 60% in size
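PC12 cells with ecdysone-inducible HTT exon1 Q103-GFP, induced by 100 nM tebufenozide, given compounds in a concentration series. GFP aggregates (1–25 um, 6 SD above background) counted in lysates by laser-scanning cytometry, 488 nm excitation.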
ALDH1A1 block – ALDH1A1 (human) enzyme inhibition. P00352. Purified ALDH1A1, NADH fluorescence, propionaldehyde substrate. Potency, µM (highest dose often 75.3 µM), inactives show at the highest dose activity, negative = inhibition, most hits filed as inhibitors. 7.3% of 220,000 active. AID 1030;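 note: plate controls were no enzyme wells and a reference inhibitor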
LMNA splice mod – LMNA splicing modulation. HeLa LMNA splicing GFP/RFP minigene ratio, 48 h. 0.01% of 200,000 active. Potency, µM (highest dose often 46.1 µM), for inactives: top-dose ratio change, negative = inhibition, actives largely listed as inhibitors; active = well fitted inhibition curve with a large enough effect in the signal ratio, with a control signal flat, not every such curve was filed as active; inconclusive = small, poorly fitted or top-dose-only effect, or effect the other way, or a change in a side signal; the % refers to the signal ratio; note: % is set by controls: 0 for no effect and ±100 for the full control effect
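Read-out is the ratio of GFP to DsRed2 object intensity, acquired by 488 nm laser-scanning cytometry on HeLa lamin A-EGFP minigene reporter cells. Compound incubation 48 hrs at 37 °C in Opti-MEM with 2% FBS; DMSO 0.5% final.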
HTT cytoprotect – Huntington cell model cytoprotection by ATP luminescence; 0.14% of 230,000 active; PC12 HTT-Q103 induced, cytoprotection, ATP luminescence, 40 h; Potency, µM (highest dose often 56.4 µM), for inactives: cytoprotection (ATP increase), most hits filed as activators; AID 1471; active = well fitted curve in the direction sought with a large enough effect; inconclusive = small, poorly fitted or top-dose-only effect, or another doubt; inactive = no such curve, though single readings can be large; an effect the other way counts as inactive or inconclusive; note: % of control where 0% means no effect; nearly all actives have a fitted effect of over 45% in size
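PC12 cells with ecdysone-inducible HTT exon 1 Q103-GFP, induced with 100 nM tebufenozide and co-treated with library compounds in a dose series (1536-well, 1500 cells/well). Cytoprotection read as ATP content by ATPlite luminescence.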
An asterisk follows results filed as active; u = inconclusive; x = no result shown; [ ] = another dose, or the depositor's remark. Unless noted, calls come from the whole dose curve; as a rule, active = well fitted inhibition curve with a large enough effect (not every such curve was filed as active); inconclusive = small, poorly fitted or top-dose-only effect, or another doubt; inactive = no such curve, though single readings can be large or run the other way. Potency is the fitted concentration of half-maximal effect.

SMILES | KDM4E inh | HPGD inh | HttQ103 aggreg | ALDH1A1 block | LMNA splice mod | HTT cytoprotect
O=C(Oc1ccc(N(Cc2cccs2)C2=NS(=O)(=O)c3ccccc32)cc1)c1ccco1 | u | -23% | -24% | 28µM* | -7% | 3%[1.9 µM]
Cc1ccc(S(=O)(=O)N[C@H]2COC(=O)[C@@H](Cc3ccccc3)NC(=O)[C@@H](C)COC(=O)C/C=C\[C@@H]2C)cc1 | x | x | x | 1%[13.5 µM] | x | -6%[10 µM]
COc1ccc(C(=O)n2nc(-c3ccco3)nc2SC)cc1OC | -27% | u | 9% | 28µM* | -6% | -2%[0.074 µM]
CC(C)CCNC(=O)Nc1ccc2c(c1)N(C)C(=O)CS2 | -3% | -2% | 19% | 2% | 9% | -8%
C=CCn1c(=O)n(C2OC(CO)C(O)C2O)c2nc(N)[nH]c(=O)c21 (stereo unspecified) | x | x | 10% | x | x | 2%
CCc1ccc(CNC(=O)Cn2nc(-c3ccc(C)cc3)ccc2=O)cc1 | u | x | 1% | 4% | -3%[46 µM] | x
N#CCCN(CCC#N)C(=O)COc1ccc(Cl)cc1Cl | 20% | 0% | 11% | -6% | 7% | 14%[10 µM]
FC(F)(F)c1cnc(-c2cnc(-c3ccncc3)nc2)c(Cl)c1 | -4% | x | u | 18µM* | 6%[9.22 µM] | -17%
CC(C)=Cc1oc2ccc([N+](=O)[O-])cc2c1N1CC(C)OC(C)C1 (stereo unspecified) | -4% | x | 7% | -11% | u | -40%
COc1ccc(CCNC(=O)COc2ccc(S(=O)(=O)N3CCOCC3)cc2)cc1 | 3% | -8% | -8% | -1% | -10% | 12%[10 µM]
CCn1c(O)c(C=NCc2ccccc2)sc1=S | 5% | x | -10%[9.22 µM] | x | x | -9%[10 µM]
c1ccc(OCc2nnc3sc(-c4cccs4)nn23)cc1 | -18% | 8.9µM* | -17% | 3.5µM* | -2% | -9%[10 µM]
CCOC(=O)c1ccccc1NC(=O)c1cc2ccc3cccnc3c2[nH]1 | x | x | x | x | 2%[46 µM] | x
CCS(=O)(=O)Nc1cccc(C2=NN(S(C)(=O)=O)C(c3ccccc3)C2)c1 (stereo unspecified) | -7% | x | -13% | u | 2%[46 µM] | -10%
CCOc1ccc(S(=O)(=O)NCC(c2ccco2)S(=O)(=O)c2ccc(F)cc2)cc1 (stereo unspecified) | x | x | x | x | 10%[46 µM] | x
Cc1oc(-c2ccc(C(=O)NCc3ccccc3Cl)cc2)nc1CN1CCc2ccccc21 | x | x | x | x | 11%[46 µM] | x
Nc1ccc(N2CCCCC2)cc1N1CCCCC1 | -12% | -1% | u | 4µM* | u | -23%[10 µM]
Cc1cc(C)c2cc(CN(CC3CCCO3)C(=S)NCc3ccco3)c(=O)[nH]c2c1 (stereo unspecified) | -17% | x | -6%[9.22 µM] | 16µM* | u | -2%[10 µM]
O=C(CSc1nnc(COc2cccc3ccccc23)o1)N1c2ccccc2CCc2ccccc21 | 0% | -2% | 31% | 22µM* | 8% | -12%
O=C(NCc1ccco1)c1ccc2c(=O)n(CC3CCCO3)c(=S)[nH]c2c1 (stereo unspecified) | 1% | -13% | 0% | 3.2µM* | 0% | -5%[1.9 µM]
Cc1ccc(NC(=O)CSC2=C(C#N)C(c3ccco3)C3=C(CCCC3=O)N2)cc1 (stereo unspecified) | u | u | u | u | u | -29%
COc1cccc(OC)c1-c1nn2c(-c3cc(-c4ccccc4)n[nH]3)nnc2s1 | u | 13µM* | -6% | 6% | u | -28%[0.074 µM]
NS(=O)(=O)c1ccc(NC(=O)COC(=O)COc2ccc(Br)cc2)cc1 | -20% | x | -21%[9.22 µM] | 18% | 8%[46 µM] | 11%[10 µM]
Cc1ccc(-c2nn3nnnc3c3ccccc23)cc1C | 3% | -13% | -18% | 7.1µM* | 4%[0.0737 µM] | -14%
O=C(CCN1CCCC1Cc1ccccc1)c1ccc2c(c1)OCCO2 (stereo unspecified) | -10% | -20% | -18% | 0.035µM* | u | -6%
Cc1cccc(C)c1N1CC(=O)N(c2c(C)cccc2C)CC1=O | -6% | -7% | 25% | 6% | 12%[0.0737 µM] | -13%
CCCN1Cc2cccc(C(=O)NC(CC(=O)OCC)c3ccc(C)cc3)c2C1=O (stereo unspecified) | 11% | x | 23% | 13µM* | x | -30%
Cc1cccc(/C=C(\C(=O)C(=O)O)c2ccc3ccccc3n2)c1 | u | x | -2% | 7.9µM* | u | -57%
COc1ccc(C(=O)N2CCC3(CC2)CN(Cc2ccc(C#N)cc2)C3)cc1 | x | -9% | x | -1% | x | u

Screens: PubChem BioAssay, National Center for Advancing Translational Sciences (NCATS)
